For the assay, the system named is RARb homodimer (NR concentration 270 nM). Put plainly: PBM binding z-score (relative to random genomic background probes); higher = stronger binding; sequences stand for … in GC…GCGATTGACAGCGTAGAATGAAGG
The method in brief:
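Scanned fluorescence from custom Agilent 4×180K protein-binding microarrays was regression-normalized. Binding z-scores use random background probes as reference. Ligand-free nuclear receptor dimers were incubated on the arrays for 1 h and detected with antibodies against each partner (one per run).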
CTATGTAGGTTAAGCGGGTCATTCAGTTTGAAAG: the PBM binding z-score came out at 2.58.
The sequence TAGCCTCGGTCATTCAGGGGCCAGTATAGAAAGC had a PBM binding z-score of 2.44.
With AGTCAAAGTTCTTCTAGGTAACGTAAGATATGCT the figure was 0.172; with CTCGAAAGGTCGAGCTCAGGTGAGTATACCAAAC, 2.85.
For CAAACTAGGTCACCGTAAGGTCAAAGTCCGCATG the value was 5.88.
With CGTCCAAGGTCAATGTTAGGTCAGTGAAAGCATT the figure was 5.33; with CCGAGTAGGTTACGAGGGGGAATTCAGTGCGAAT, 0.662.
On to CCGACGGGGGCAGAAAGGTTACCATACCATCCGG, for which the PBM binding z-score worked out at 3.29.
Regarding CGTCAAAGTTCAAGGTAAAGTAACAGAAAGCAGC, the PBM binding z-score was determined as 3.36.
With CCTACTGGGCCATTCAGAGGTCATCGATCATATG the figure was 4.27; with CGTCGAAGGTCAATGCTAGGTCAGTGAAAGCATT, 5.11; with CCGAGTAGGTTACGAGGGGGCATTCATTGCGAAT, 2.05.
For CAAAGTAGGTCACCGGAAGGTCAAAGTCCGCATG the value was 5.78.
Regarding TCGAGTAGGTTACGGGGTCATTCAGGGATGAAGA, the PBM binding z-score worked out at 3.99.
In turn, CGAACTATGTCACCAGGACAGTGAAGAGGTTGGA had a PBM binding z-score of 0.797.
With CTATCTAGGTTAAGGGGGTCATTCAGTTTGAAAG the figure was 3.94; with TTACCAAGGTGAAAGGTCGTTGAGGCACGCCTTG, 2.61; with TCGAGTAGGTTATGGGGGCATTCAGGGATGAAGA, 2.17.
For CGAACTAGGTCACCAGGACAATGAAGAGGTTGGA the value was 3.4; for CGAACTAGGTCACCAGGACACTGAAGAGGTTGGA, 3.48.
In turn, CGGACTGGGGCAAAGGTTACCATACTCAGTACGA had a PBM binding z-score of 2.31.
With TCGAGTAGGGTACGGGGGCATTCAGGGATGAAGA the figure was 1.81.

These data come from the supplement of paper PMC6555819.
